Our source for the outcome values is PubChem BioAssay AID504725 (Broad Institute, 2011).

Each structure is given as a SMILES string. Potency and affinity values are given separately. Active and inactive are the calls of the source. Where a call stands in place of a potency, no number is given. The rule behind the calls is not given here.

This assay concerns the target KSHV LANA C-terminal domain (residues 932-1162) binding to LBS DNA (UniProt O40947). Kind of assay: inhibitors of C-LANA binding to LBS DNA, dose response, biochemical, fluorescence polarization, cherry-picked samples (AID 504725). The settings on record: MBP-C-LANA / FAM-LBS DNA fluorescence polarization, percent change from plate compound-well median; series mostly up to 35 µM. (In general: Fluorescence polarisation rises when a labelled molecule tumbles more slowly, as on binding a larger partner.)
Take `Cc1noc(C)c1C(=O)N1CCN(c2ccc(OCc3ccccc3)cc2)CC1`: the result was inactive. To `COc1ccc(OC2CCN(S(=O)(=O)c3ccc(OC)cc3)CC2)cc1` belongs “inactive”; to `COc1ccccc1C(=O)NCC(=O)OCC(=O)N(CC(C)C)c1c(N)n(Cc2ccccc2)c(=O)[nH]c1=O`, “inactive”. As for `COc1cccc(-c2cc(C(=O)N3CCN(S(=O)(=O)c4ccccc4)CC3)[nH]n2)c1`, the call was inactive.

`Cc1ccc(NC(=S)N/C(=N/S(=O)(=O)c2ccccc2)c2ccccc2)cc1`: the call was inactive.

Regarding `Cc1cc(C)n(CCC(=O)N/N=C/c2ccc(O)cc2O)n1`, the result was inactive. As for `CCOC(=O)c1ccc[n+](CC(=O)c2ccc(OC)cc2)c1`, the result was inactive. To `NC(=S)N/N=C/c1ccc(-c2ccc([N+](=O)[O-])cc2)o1` belongs “inactive”; to `COc1ccc(NC(=O)COC(=O)c2c(-c3ccccc3)noc2C)cc1`, “inactive”; to `Cc1nn(CC(=O)c2ccc(Br)s2)c(C)c1[N+](=O)[O-]`, “inactive”.

With `Cc1cc(N)ccc1N=Nc1c(C)n(C)n(-c2ccccc2)c1=O`, the molecule was called inactive. To `COc1ccc(S(=O)(=O)N2CCC(C(=O)N3CCCCC3)CC2)cc1` belongs “inactive”; to `CCCCn1nc(CC(=O)O)c2ccccc2c1=O`, “inactive”; to `CCOC(=O)c1ccccc1Nc1cc(C)nc2nc(C)nn12`, “inactive”. On to `O=C(NCCCO)c1ccc2nc(-c3ccco3)c(-c3ccco3)nc2c1`, for which the call was inactive. Consider `NC(=O)c1ccc(NC(=O)C2COc3ccccc3O2)cc1` (stereo not drawn), for which the result was inactive. Next, `Cc1ccc(C(=O)c2coc3ccc(O)c(Cl)c23)cc1`: “inactive”; `Cc1ccc(OCC(=O)NC(=S)Nc2cccc(NC(=O)c3ccc(Cl)cc3Cl)c2)cc1`: “inactive”.
